Compound activity as filed in PubChem BioAssay.
14-3-3 Bad PPI – disrupts binding of bovine 14-3-3 zeta to phospho-Bad peptide. P63103. TR-FRET 14-3-3zeta/Dy647-pBad peptide displacement, 1 h. inhibition, % at 21.7 µM. 0.71% of 220,000 active;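 active = inhibition above about 70%, limit read from the data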
Mcl-1 Bim block – inhibitors of Bim-Mcl-1 interaction, human | Bead-based flow cytometry, Bim peptide-Mcl-1 binding | Q07820 | 0.1% of 190,000 active | inhibition, % at 10 µM | AID 1009; in the data active = inhibition above about 40%
p47phox inh – inhibitors of human p47phox binding; inhibition, % at 24.7 µM; 0.53% of 220,000 active; p47phox/p22phox peptide binding, fluorescence polarization, 2 h;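 active = inhibition above about 30%, limit read from the data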
Target sequence (P14598 whole entry, looked up): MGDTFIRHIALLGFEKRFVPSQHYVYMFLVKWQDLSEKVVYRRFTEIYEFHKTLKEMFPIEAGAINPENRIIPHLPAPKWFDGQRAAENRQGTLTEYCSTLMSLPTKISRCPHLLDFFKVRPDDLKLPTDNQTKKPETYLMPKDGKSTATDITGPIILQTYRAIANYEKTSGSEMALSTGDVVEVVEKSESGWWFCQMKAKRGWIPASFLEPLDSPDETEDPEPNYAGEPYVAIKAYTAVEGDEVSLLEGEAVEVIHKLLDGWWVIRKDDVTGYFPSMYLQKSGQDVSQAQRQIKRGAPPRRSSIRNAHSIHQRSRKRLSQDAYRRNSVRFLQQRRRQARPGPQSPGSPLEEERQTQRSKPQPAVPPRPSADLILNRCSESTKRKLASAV
Mcl1-Bid inh – Mcl-1/Bid interaction inhibition. inhibition, % at 21.7 µM. 0.97% of 220,000 active. AID 1021. TR-FRET Mcl-1/Bid-Dy647 peptide binding, 1536-well;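 active = compounds that cut the binding signal by more than half at the single screening dose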;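 also: His-tagged Mcl-1 with europium anti-His antibody binding Bid BH3 peptide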
Mcl1-Noxa inh – Mcl-1/Noxa interaction inhibition; inhibition, % at 21.7 µM; AID 1022; 1.5% of 220,000 active; TR-FRET Mcl-1/Noxa peptide binding, 2 h; Q07820;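 active = compounds that cut the protein-peptide binding signal by more than 50% relative to plate controls in a single-dose test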;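 also: His-tagged Mcl-1 with rhodamine Noxa BH3 peptide and terbium anti-His antibody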
Numbers stand for hits; n = inactive; x = no result given; [ ] = dose if it differs, or a comment. Rows were chosen to be rich in hits. Some 3.1% of all compounds tested hit in one or more screens of this group.

SMILES	14-3-3 Bad PPI	Mcl-1 Bim block	p47phox inh	Mcl1-Bid inh	Mcl1-Noxa inh
O=[N+]([O-])/C=C\c1ccc(N2CCCC2)c(F)c1	n	n	36	n	n
Fc1ccc(-c2cc3nc(-c4ccccc4)cc(N4CCN(CCN5CCOCC5)CC4)n3n2)cc1	n	n	n	n	n
Cc1cccc2c(=O)cc(C)n(CC(N)=O)c12	n	x	n	n	n
CCn1cnc2sc(C(=O)N3CCN(Cc4ccc5c(c4)OCO5)CC3)c(C)c2c1=O	n	n	85	n	n
C=CCn1c(Sc2nnc(C)s2)nc2c1c(=O)[nH]c(=O)n2C	n	n	n	n	n
O=c1oc2cc([N+](=O)[O-])ccc2nc1/C=C(O)/C=C/c1ccccc1	n	x	n	n	72.2
CSCC[C@@H](Nc1nc(-c2ccccc2)nc2c1oc1ccccc12)C(=O)O	n	n	n	60	n
CC(=O)c1ccc(NC(=O)Nc2ccc3c(c2)N(C)C(=O)CS3)cc1	n	n	n	n	61
Cc1ccc(/C=C2/SC(=O)NC2=S)o1	n	n	n	n	77
Cc1cc(C(=O)Nc2ccc3nc(C)sc3c2)c2ccccc2n1	n	x	n	n	n
CC(C(=O)Nc1ccc2c(c1)OCCO2)N(C)Cc1c(F)cccc1Cl (stereo not drawn)	96.7	n	n	n	n
O=C(O)CNc1nc(-c2ccccc2)nc2c1oc1ccccc12	n	x	n	n	n
CC1=NN(c2ccccc2)C(=O)/C1=C\C=C\c1ccccc1	n	x	n	n	n
CN1CCC(OC(=O)c2cccc(Cl)c2)CC1	n	n	x	n	n
COc1ccc(NC(=O)NCCCN2CCN(c3cc(C)ccc3C)CC2)cc1	n	n	n	n	54.8
COc1ccc2c(Cl)c(C(=O)N/N=C/c3ccc4c(c3)OCO4)sc2c1	72.5[fluorescence artefact?]	n	n	n	n
NC(=O)C1CCN(CCS(=O)(=O)c2ccc(Cl)cc2)CC1	n	x	n	n	n
Cn1c2ccccc2c2cnn(CC(=O)Nc3ccccc3Br)c(=O)c21	73.6	x	n	n	n
CCOc1ccc(NC(=O)c2ccncc2)cc1	x	n	n	n	n
CSc1c(C#N)c(N)nc2sc(C(=O)c3ccc(Cl)c(Cl)c3)c(N)c12	n	x	n	52	n
O=C(c1cccnc1)N1CCN(Cc2ccc3c(c2)OCO3)CC1	76	n	n	61	n
CN1CCN(C(c2cccs2)c2nnnn2Cc2ccc(F)cc2)CC1 (stereo not drawn)	n	n	n	n	n
O=C(Cc1ccc([N+](=O)[O-])cc1)NCc1ccccn1	n	n	n	n	69
CCOC(=O)CSC1=N/C(=C\c2ccc(OC)c(OC)c2)C(=O)N1C	73.8[fluorescence artefact?]	n	n	n	n
CNC(=O)CCc1[nH]c2ccccc2c1Sc1ccccc1	n	n	34	n	n
SMILES	14-3-3 Bad PPI	Mcl-1 Bim block	p47phox inh	Mcl1-Bid inh	Mcl1-Noxa inh
Cc1cc(NC(=O)CSc2ncnc3sccc23)no1	n	n	n	n	n
CCOc1ccccc1N/C(=C(/C(Cl)=C(Cl)Cl)[N+](=O)[O-])n1cncn1	74	n	n	61	n
O=C(N/N=C/c1ccc(F)cc1)c1cc(-c2ccc3c(c2)OCO3)n[nH]1	n	x	n	n	n
COc1cccc2cc(C(N)=O)/c(=N/NC(=O)COc3ccc(Cl)cc3)oc12	n	n	n	63.8	n
O=C(COC(=O)c1cncc(Br)c1)NCc1ccc(F)cc1	n	n	n	n	n
CC(/C=C/c1ccccc1)=N/NC(=O)c1cccc(Br)c1	n	n	n	n	n
Cc1cc(C)n(CCc2nc(-c3cccs3)cs2)n1	n	n	n	n	n
FC(F)(F)c1cccc(-c2ccn3ncnc3n2)c1	n	n	n	n	n
c1csc(CN2CCOCC2)c1	82.8	n	n	n	n
O=C(c1cccn2c(=O)c3cc4ccccc4cc3nc12)N1CCN(c2ccccc2)CC1	n	n	n	n	n
CC1CCCN(C(=O)CSc2nnc(-c3cccnc3)n2C2CCCCC2)C1 (stereo not drawn)	n	n	n	n	n
CCC(C)(C(=O)NC1CCCCC1)N(Cc1ccco1)C(=O)c1ccccn1 (stereo not drawn)	n	n	n	n	n
COCCn1nnnc1CN(Cc1ccco1)Cc1cc2cc3c(cc2[nH]c1=O)OCO3	n	43	n	n	n
COc1ccccc1N1CCN(C2CCN(C(=O)c3cccs3)CC2)CC1	n	n	n	58.1	n
CCN(CC)C(=O)N1CCN(C)CC1	n	n	n	59	n
O=C(O)CCCCC1CCSS1 (stereo not drawn)	99	n	n	97	74
COc1ccc(NC(=S)N2CCNC(=O)C2CC(=O)Nc2ccc(C)cc2)cc1 (stereo not drawn)	n	n	n	n	n
CCCCC1C(=O)N(c2ccccc2)N(c2ccccc2)C1=O	n	n	n	56	n
Clc1ccccc1OCCN1CCC(Cc2ccccc2)CC1	n	n	n	63	n
CC(C)OC(=O)CSc1nc(Cc2ccccc2)nc2ccccc12	n	n	n	n	n
O=c1c2ccccc2nc2n1CCC2	93.7	n	n	96.0	n
COC(=O)CSc1nnc(CNC(=O)c2ccc(OC)c(OC)c2)n1C	n	n	n	n	n
O=C(O)c1cnn2c(C(F)(F)F)cc(-c3ccco3)nc12	n	n	n	79	n
O=C(C1=C[C@@H](c2csc3ccccc23)C[C@@H](OCc2ccc(CO)cc2)O1)N1CCN(Cc2ccc3c(c2)OCO3)CC1	n	n	n	97	n
Cc1cc(/C=C(/C#N)c2nc3ccccc3[nH]2)c(C)n1-c1cc(C(=O)O)cc(C(=O)O)c1	n	n	n	n	51.5
SMILES	14-3-3 Bad PPI	Mcl-1 Bim block	p47phox inh	Mcl1-Bid inh	Mcl1-Noxa inh
O=C(Cn1cnc2scc(-c3cccc([N+](=O)[O-])c3)c2c1=O)NCc1ccco1	n	n	n	n	66.8
COc1ccc(-c2cc3nc4ccccc4n3c(N)c2C#N)cc1	71	x	n	72	81
Cc1cc(C)c2nc(-c3ccccn3)cc(C(=O)Nc3ccc(S(=O)(=O)Nc4onc(C)c4C)cc3)c2c1	n	n	n	n	79
CC1=NN(c2ccccc2)C(=O)/C1=C/C=C/c1ccc(N(C)C)cc1	n	n	44.1	n	n
O=C(c1ccc(Cl)nc1)N1CCN(S(=O)(=O)c2ccccc2)CC1	n	x	n	n	n
Cc1ccc(C(C)C)c(OCC(O)CN2CCN(CCO)CC2)c1 (stereo not drawn)	n	n	n	53.0	n
Cc1ccc(-c2nc(N)s[n+]2-c2ccccc2)cc1	n	n	93	n	n
Cc1cccc(/C=C/c2nc3ccccc3c(=O)[nH]2)c1	n	n	n	n	n
O=C(NCC1CCCO1)c1cc2ccccc2oc1=O (stereo not drawn)	n	n	n	n	n
COc1cccc2c1nc(C)c1cc(C)oc12	n	n	n	98.9	n
Cc1ccc(C)c(NC(=O)CCC(=O)OC(C(=O)c2ccccc2)c2ccccc2)c1 (stereo not drawn)	n	n	n	n	n
Cc1cc(N=Cc2c(O)ccc3cc(Br)ccc23)no1	n	n	n	n	84
Cc1oc(S(=O)(=O)N2CCOCC2)cc1C(=O)Nc1ccc(Cl)cc1	n	x	n	n	n
